Reference: PubChem BioAssay AID1053125 (Broad Institute, 2014)
Potency and affinity values are given separately. Activity calls are given as the source filed them.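 How the source made its calls: active means viability loss whose fitted half-maximal concentration is at most twice the top valid tested dose; inconclusive means flat curve with 30 to 70% loss, or poor fit; inactive means the rest.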

assay: HepG2 cell cytotoxicity, dose response, cytotoxicity control, ATP luminescence, cherry-pick, set 6 (AID 1053125); details: HepG2 viability, ATP luminescence (CellTiter-Glo), 72 h; series mostly up to 26 µM;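 further: negative values mean loss of viability signal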

Structure (SMILES) | outcome
CCc1ccccc1S(=O)(=O)Cc1ccc(C(=O)N2CCN(c3ccccc3OC)CC2)o1 | inactive
O=C(Cc1csc(-c2ccccc2)n1)NCc1ccccc1F | inactive
CCOC(=O)C1=CN(CC2CCCO2)C=C(C(=O)OCC)C1c1ccccc1C(F)(F)F (stereo not given) | inactive
O=C(NS(=O)(=O)c1ccc(Cl)s1)c1ccccc1 | inactive
COc1cc(C2C3=C(CC(C)(C)CC3=O)N(C)C3=C2C(=O)CC(C)(C)C3)cc(Br)c1O | inactive
CSc1ccc(Cn2c(C)c(C(=O)NCCC#N)sc2=O)cc1 | inactive
COc1ccc(NC(=O)C2CCC(CNS(=O)(=O)c3cccs3)CC2)cc1 (stereo not given) | inactive
CCCOc1c(Br)cc(C2C3=C(CCCC3=O)N(C)C3=C2C(=O)CCC3)cc1OC | inactive
Cc1cccn2c(=O)c(/C=C(\C#N)C(N)=O)c(Oc3ccccc3)nc12 | inactive
CCCOc1ccccc1/C=C1\SC(N)=NC1=O | inactive
COc1ccc(C2C3=C(CC(C)(C)CC3=O)N(C)C3=C2C(=O)CC(C)(C)C3)cc1 | inactive
CCOc1ccccc1N=c1oc2cc(O)ccc2cc1C(=O)NCC1CCCO1 (stereo not given) | inactive
CNC(=O)c1ccc(NC(=O)c2cccc(C(F)(F)F)c2)cc1 | inactive
O=c1[nH]c(Nc2ccccc2Cl)cc2ccccc12 | inactive
O=C(O)c1ccc(-c2ccc(/C=C3\NC(=O)N(Cc4ccc(Cl)cc4)C3=O)o2)cc1 | inactive
Cc1nc2ccc(S(=O)(=O)Nc3ccc(-c4nc5cccnc5s4)cc3)cc2s1 | inactive
CSC1=NSC2=NC(=O)/C(=C/c3coc4ccc(O)cc4c3=O)C(=N)N12 | inactive
Clc1ccccc1C1=CC(c2ccco2)n2ncnc2N1 (stereo not given) | inactive

Structure (SMILES) | outcome
Cn1nc(-c2ccc(Cl)cc2)c2cc(C(=O)N3CCN(c4ccccc4)CC3)sc21 | inactive
Cn1c2ccccc2c(=O)c2ccc(F)cc21 | inactive
Cn1c(=N)c(S(=O)(=O)c2ccccc2)cc2c(=O)n3ccccc3nc21 | inactive
N#Cc1c2ccc(OCC(N)=O)cc2n2ccccc12 | inactive
C=CCN1C(=S)CC(c2ccccc2)=Nc2ccccc21 | inactive
O=c1oc2cc(O)ccc2cc1S(=O)(=O)c1ccccc1 | inactive
Cc1c(C(=O)NCc2cccc([N+](=O)[O-])c2)sc(=O)n1Cc1cccc(F)c1 | inactive
CCOC(=O)c1oc2c(CN3CCN(CCO)CC3)c(O)c(CC)cc2c(=O)c1-c1nc2ccccc2s1 | inactive
Cc1c2c(n3c(nc4ccccc43)c1C#N)N(CCN1CCOCC1)CC2 | inactive
CC(C)CCn1c(CN2CC(C)OC(C)C2)nc2c1c(=O)n(C)c(=O)n2C (stereo not given) | inactive
Cc1cc(-n2c(=O)c(C#N)cc3c(=O)n4cccc(C)c4nc32)no1 | inactive
O=C(CCc1c[nH]c2ccccc12)OCC(=O)c1ccccc1 | inactive
CC1CC(C)CN(CCCNC(=O)CCC(=O)N2CC(C)Oc3ccccc32)C1 (stereo not given) | inactive
CN(C)C(=O)CSc1nc2ccc(C(=O)c3ccccc3)cc2[nH]1 | inactive
O=C(O)c1[nH]c2ccccc2c1C(c1cc(Br)ccc1O)c1c(C(=O)O)[nH]c2ccccc12 | inactive
COc1ccc(S(=O)(=O)N2CCCC2CNC(=O)C(=O)NC2CCCC2)cc1 (stereo not given) | inactive
CCC(C)n1c(=N)c(C#N)cc2c(=O)n3cc(C)ccc3nc21 (stereo not given) | inactive
